Test results published in PubChem BioAssay AID1159606 (Sanford-Burnham Center for Chemical Genomics, 2016).
About 7,300 (2%) of roughly 360,000 compounds were called active. The sample as a whole holds a higher share of actives than the screen did. Values without a mark were called inactive. No stated cut-off is given here; in the data, active means inhibition above about 50%; inactive means the rest.

experiment: blockers of TWEAK-induced Fn14 reporter activity – luciferase reporter cells, uHTS, primary screen (AID 1159606); conditions: TWEAK-stimulated Fn14 reporter cells, luciferase luminescence, 8 h; at 10 µM; active compounds read high

Compared with `CCOC(=O)c1c(N=CN(C)C)c(C#N)c2n1CCCC2`, `CCCc1ccc(-c2c(C)sc(NC(=O)c3ccnn3C)c2C#N)cc1` is higher in inhibition: -13.8% for the first, 13.3% for the second.

First: COc1ccc(C(C)NC(=S)NC2CCCCC2)cc1OC (configuration not stated)
Second: COc1cc(NC(=O)COc2ccccc2Cl)ccc1NC(=O)C(C)C
The inhibition of the first is higher: 10.8% for the first, -5.09% for the second.

First: CC(C)CN(C(=O)CSc1ncnc2sccc12)C1CCS(=O)(=O)C1 (configuration not stated)
Second: CCOC(=O)c1c(NC(=O)CSc2nccc(=O)[nH]2)sc(C)c1C
The inhibition of the first is higher: 4.56% for the first, -3.68% for the second.

Compared with `COc1cc(OC)cc(C2=Cc3ccccc3C(CC(=O)c3ccco3)N2c2ccc(-c3cnc(OC)nc3)cc2)c1` (configuration not stated), `COc1ccc(CNC(=O)c2c[nH]c3c(OC)cc(OC)cc3c2=O)cc1` is lower in inhibition: 16.7% for the first, -46.6% for the second.

Going from `Cc1ccc(NC(=O)CC2S/C(=N/N=C3\CCCc4ccccc43)NC2=O)cc1` (configuration not stated) to `Cc1ccc(CNC(=O)c2ccc3c(c2)S(=O)(=O)c2ccccc2C3=O)cc1`, the inhibition falls from 11.1% to -18%.

Compared with `Cc1ccc(-n2c(SCC(=O)NCc3ccc4c(c3)OCO4)nnc2-c2cccnc2)c(C)c1`, `CCCc1nc(NCc2ccc3c(c2)OCO3)c2nnn(Cc3ccccc3Cl)c2n1` is lower in inhibition: -9.21% for the first, -10.6% for the second.

Going from `CCCc1[nH]nc2c1C(c1ccc(Br)s1)C(C#N)=C(N)O2` (configuration not stated) to `N#CC1=C(N)OC2=C(C(=O)CCC2)C1C1CC=CCC1` (configuration not stated), the inhibition falls from 30.2% to 24.8%.

Compared with `CCCCc1c(-c2ccc(Cl)cc2)ncn1CCc1ccccc1OC`, `CCCCCc1c(-c2cccc(Br)c2)ncn1CCc1ccccc1OC` is lower in inhibition: 26.6% for the first, -2.04% for the second.

First: Cn1c(SCC(=O)Nc2ccc(N3CCOCC3)cc2)nnc1C(F)(F)F
Second: Cc1cccc(C)c1NC(=O)CNC(=O)c1ccc(N2CCOCC2)c([N+](=O)[O-])c1
The inhibition of the first is lower: -2.56% for the first, 8.19% for the second.

Going from `Cc1cc(Br)cn2c(Cc3ccccc3C(F)(F)F)c(-c3ccc(Cl)cc3)nc12` to `Cc1nc(Nc2ccccc2F)c2nnn(Cc3ccccc3Cl)c2n1`, the inhibition falls from 26.9% to 20%.

First: CC(C)(C)c1ccc(C(=O)NCC(=O)OCN2C(=O)c3ccccc3C2=O)cc1
Second: CCCCN1C(=O)c2ccc(C(=O)Nc3ccc(S(=O)(=O)N(C)C)cc3)cc2C1=O
The inhibition of the first is lower: -8.88% for the first, 33.8% for the second.

First: O=C1C2C3C=CC(C3)C2C(=O)N1c1ccc(-c2nc3ccccc3c(=O)o2)cc1 (configuration not stated)
Second: NC(=O)C1CC(=O)N(c2ccc(OCC(=O)NCc3ccccc3)cc2)C1 (configuration not stated)
The inhibition of the first is lower: -0.15% for the first, 32.7% for the second.

First: O=C(/C=C/[C@H]1O[C@@H](n2ccc(=O)[nH]c2=O)[C@H](O)[C@@H]1O)NCc1ccccn1
Second: O=C(NCCc1ccccn1)c1ccc(COc2ccccc2)o1
The inhibition of the first is higher: 9.38% for the first, -2.18% for the second.

First: CCc1ccccc1OCC(=O)Nc1ccc(C)c(S(=O)(=O)N2CCCCCC2)c1
Second: COc1ccc(/C=C/C(=O)Nc2ccc(C)cc2)cc1S(=O)(=O)N1CCOCC1
The inhibition of the first is higher: 12.8% for the first, -4.91% for the second.

Compared with `Cn1nnnc1SCC(=O)Nc1ccccc1C(=O)NC1CC1`, `O=C(NC(=S)Nc1ccccc1C(=O)O)c1ccc(-c2ccc(Br)cc2)o1` is higher in inhibition: -4.44% for the first, 47.2% for the second.

Compared with `COCCOC(=O)c1c(C)oc2cc(Br)c(OCC(N)=O)cc12`, `CCOC(=O)c1c(C)[nH]c(C)c1S(=O)(=O)NCCCc1ccco1` is lower in inhibition: -6.98% for the first, -7.27% for the second.

Going from `CCCCCc1ccc(-c2ccc(OCC)cc2)nc1` to `CCCCCC(=O)Nc1ccc(-c2cn3cccnc3n2)cc1`, the inhibition falls from -9.17% to -20.2%.

First: Cc1cccc(CN2CCN(C3CN(Cc4cn(Cc5ccccc5F)nn4)S(=O)(=O)C3)CC2)c1 (configuration not stated)
Second: O=C1NC[C@H](Cc2ccc(O)cc2)N(C[C@@H]2CCCN2C[C@H](Cc2ccccc2)N2C[C@H](Cc3ccccc3)N(CC3CCCCC3)C(=O)C2=O)C1=O
The inhibition of the first is lower: -19.2% for the first, -9.41% for the second.

First: O=S(=O)(NCCCCCCNS(=O)(=O)c1c(F)cccc1F)c1ccc2c(c1)OCCO2
Second: Nc1ccc(C(=O)N2CCN(S(=O)(=O)c3ccc(Cl)cc3)CC2)cc1[N+](=O)[O-]
The inhibition of the first is higher: 16.7% for the first, -5.64% for the second.

Going from `COc1cccc(C(=O)N/N=C(\C)c2cccc(NC(=O)c3ccc(F)cc3)c2)c1OC` to `Cc1ccc(C(=O)/C=C/Nc2ccc(S(=O)(=O)Nc3onc(C)c3C)cc2)cc1`, the inhibition falls from -20% to -32%.

First: O=C(c1ccc(Oc2ccc(Cl)cc2)c([N+](=O)[O-])c1)N1CCCC1
Second: COc1ccc(NC(=O)C2Cc3c(-c4ccc(Cl)cc4)ccnc3O2)cc1 (configuration not stated)
The inhibition of the first is lower: -4.37% for the first, 6.65% for the second.

Going from `Cc1ccc(S(=O)(=O)n2oc(=O)c(C3CCCCC3)c2N)cc1` to `CCCS(=O)(=O)Nc1ccc(-c2cn3c(n2)SCC3)cc1`, the inhibition falls from 2.92% to -17.6%.

Compared with `Cc1ccccc1Cn1nc(C)c(NC(=O)C(F)(F)F)c1C`, `Cc1nn(Cc2ccc(Cl)c(Cl)c2)c(C)c1NC(=O)c1cc(C2CC2)on1` is lower in inhibition: -0.38% for the first, -9.69% for the second.

For `CCCc1[nH]nc2c1C(C1CC=CCC1)C(C#N)=C(N)O2` (configuration not stated), the inhibition was 53.8% (active).
With `CCCCCc1c(-c2ccc(OC)c(OC)c2)ncn1CCc1ccccc1OC` the inhibition was 62.6% (active).
In the case of `COC(=O)CNC(=O)c1ccc2c(c1)S(=O)(=O)c1ccccc1C2=O`, the inhibition is reported as 65.4% (active).
With `Cc1nc(Nc2ccc3c(c2)OCCO3)c2nnn(Cc3ccccc3Cl)c2n1` the inhibition was 94.4% (active).
With `Cc1ccccc1OCC(=O)Nc1ccc(N2CCN(C(=O)C(C)C)CC2)c(Cl)c1` the inhibition was 70.6% (active).
With `CCCCCc1ccc(-c2ccc(C(=O)O)cc2)nc1` the inhibition was 87.5% (active).
With `CCOC(=O)c1c(C)[nH]c2c1-c1ccccc1C(=O)C2=O` the inhibition was 101% (active).
In the case of `CC1CCN(C(=O)c2ccc(S(=O)(=O)Cc3cc(F)ccc3F)c([N+](=O)[O-])c2)CC1`, the inhibition is reported as 83.4% (active).
With `COc1ccc(/C=C/C(=O)c2ccc(NS(=O)(=O)c3ccc(C)cc3)cc2)cc1O` the inhibition was 60.9% (active).
With `O=C(c1[nH]ncc1-c1ccc(Cl)cc1)C1CO1` (configuration not stated) the inhibition was 66.5% (active).
With `Cc1nn(Cc2ccc(F)cc2)c(C)c1NC(=O)c1noc2c1CCc1ccccc1-2` the inhibition was 60.1% (active).
